# This is a sample that favours compounds with a hit; in the whole collection about 21% have one here.
# Cycloheximide cs: affects cycloheximide protein synthesis inhibition readout, counter-screen; cell reporter, cycloheximide protein synthesis inhibition counterscreen; max response, %; hit rate 12% among 300,000; AID 2314; in the data active means max response mostly above about 13%, no sharp cut-off; inactive means mostly below about 14%; further: read at 38.3 µM for the half of the compounds with a filed dose; 0% is about no effect
# Pf growth 96h: P. falciparum growth inhibition at 96 hour, primary screen for plastid delayed-death inhibitors; P. falciparum luciferase reporter growth, 96 h; Potency, µM (doses to about 28.7 µM), inactives show at the highest dose activity change, negative = inhibition, hits mostly inhibitors; hit rate 6.9% among 320,000; further: potency means the concentration at half of the fitted maximal effect; on the % scale 0 is the no-effect control and ±100 the full control effect
#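 Luminescence readout: decreased luciferase signal marks inhibited growth of reporter-expressing P. falciparum in infected red cells (2% hematocrit, 0.05% parasitemia final), exposed to compound two generations (96 h, 37 C, 5% CO2).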
# HCV inh: blocks hepatitis C virus | Potency, µM (doses to about 41.8 µM), inactives show at the top dose activity change, negative = inhibition, hits mostly inhibitors | AID 651820 | hit rate 3.4% among 340,000 | Huh7.5.1 HCVcc-Cre infection, luciferase reporter, 44 h; further: potency means the concentration at half of the fitted maximal effect; on the % scale 0 is the no-effect control and ±100 the full control effect
#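 Cells (1,000/well) were plated 4 h before compound, then infected with HCVcc-Cre virus (~0.5 moi). After 44 h further culture, infection was read as luciferase luminescence following a 15 min substrate incubation at room temperature.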
# Shiga inhibitor: blocks Shiga toxin action in Vero cells | Vero cells, Shiga toxin protein synthesis inhibition reporter | inhibition, % at 38.7 µM | hit rate 9.2% among 290,000; in the data active means inhibition mostly above about 28%, no sharp cut-off; inactive means mostly below about 43%; further: 0% is about no effect
# Pf growth 48h: inhibits P. falciparum growth in the first generation, 48 h | P. falciparum luciferase growth in erythrocytes, 48 h | Potency, µM (titrated, usually from 28.7 µM), for inactives: at the highest dose activity change, negative = inhibition, most hits filed as inhibitors | hit rate 5.9% among 310,000 | AID 504832; further: potency means the concentration at half of the fitted maximal effect; on the % scale 0 is the no-effect control and ±100 the full control effect
#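 Parasite viability was followed by luminescence of a genomically integrated firefly luciferase. Cultures held 0.1% parasitemia at 2% hematocrit (final), incubated under 5% CO2 at 37 C.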
# HCMV inh: inhibitors of human cytomegalovirus | HFF cells, HCMV-luciferase reporter, 72 h; stronger effect = lower value | activity change, negative = inhibition, % at 57.5 µM | hit rate 4.5% among 410,000 | AID 1259415; in the data active means activity change below about -60%; inconclusive means no clear call, values can overlap the other calls; inactive means above about -39%; further: on the % scale 0 is the no-effect control and ±100 the full control effect
#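 Compounds were evaluated in HFFs infected with an HCMV luciferase reporter virus (MOI 1 PFU/cell). Luciferase in lysates collected 72 h post infection served as the replication measure.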
# An asterisk follows results filed as active; ? = inconclusive; nt = not tested or not shown; + = active, no number; ! = not confirmed by another sample; [ ] = dose if it differs, or a comment. Unless noted, the call rests on the fitted dose curve; in most records, active means well fitted inhibition curve with a large enough effect; inconclusive means small, poorly fitted or top-dose-only effect, or another doubt; inactive means no such curve, though single readings can be large or run the other way.
SMILES,Cycloheximide cs,Pf growth 96h,HCV inh,Shiga inhibitor,Pf growth 48h,HCMV inh
O=C(NC(=S)Nc1ncc(Br)cc1Br)c1cncc(Br)c1,14,2%,-18%,-3,23%,?
CN(C)S(=O)(=O)c1ccc(NC(=O)N2CCN(c3cccc(C(F)(F)F)c3)CC2)cc1,4,12µM*,11µM*,15,12µM*,-79*
Cc1ccc(-c2csc(N3CCC[C@@H]3C(=O)NCCn3c([C@H](C)N)nc4ccccc43)n2)cc1,nt,nt,nt,nt,nt,0
Cc1ccc(N2C(=O)CSC23C(=O)N(CC(=O)NC2CCCCC2)c2ccccc23)cc1C (stereo not drawn),nt,nt,nt,nt,nt,-2
Cn1ccnc1SCC(=O)Nc1nc2ccccc2s1,34*,178%,-12%,72*,48%,73
Cc1ccc(CN2CCSc3ccc(C(=O)N4CCN(c5cc(C)ccc5C)CC4)cc32)cc1,nt,nt,nt,nt,nt,-11
Cc1ccc(N(CC(=O)N2CCN(c3ccc(F)cc3)CC2)S(=O)(=O)c2c(C)noc2C)cc1,-11,?,-21%,-5,?,-25
COc1ccc(-c2csc3nc(-c4ccccc4)oc(=O)c23)cc1OC,8,?,?,3,23%,?
O=C(CC12CC3CC(CC(C3)C1)C2)NCO,0,7%[5.75 µM],-2%,27,29%,?
CC1=NN(/C(=N\c2nnc(C)s2)Nc2ccc(C(C)(C)C)cc2)[C@H](c2ccc(C)cc2)S1,10,6.6µM*,-5%,27*,4.1µM*,26
CCOc1ccccc1Nc1nc(-c2sc(NC(=O)c3ccc([N+](=O)[O-])cc3)nc2C)cs1,6,?,nt,44,3.3µM*,nt
COc1ccc(C(=O)/C=C/c2ccc(OC)c(COc3ccc(F)cc3)c2)cc1,-1,0%,?,-13,?,-30
CCCCc1nn2c(=O)cc(COC(=O)c3cccc(NC(=O)CCc4ccccc4)c3)nc2s1,nt,nt,nt,nt,nt,86
C/C(=N\Nc1cc(C)nc(-c2ccccc2O)n1)c1ccccc1O,9,?,11µM*,5,?,-38
Nc1ncnc(N)c1N=Nc1ccccc1,0,5%,-28%,-10,?,-64*
Cc1cc(C)c2c(ccc3cccc[n+]32)c1,nt,nt,1µM*,nt,nt,?
COc1cc(OC)c2ccc(=O)oc2c1C(CC(=O)N1CCCC1)c1ccc(N(C)C)cc1 (stereo not drawn),22*!,?,25%,30,?,11
O=C(NCCc1ccccc1)c1cc(S(=O)(=O)N2CCCC2)ccc1F,23,?,-27%,23,11%,+
O=C(CCc1ccc(S(=O)(=O)N2CCOCC2)cc1)N/N=C/c1ccc(O)c(O)c1O,-2,0%,-22%,6,2%,-98*
COC(=O)c1cccc(NC(=O)c2ccc(S(=O)(=O)N(C)c3ccccc3OC)cc2)c1,nt,nt,nt,nt,nt,29
NC(=O)c1cccc(-c2ccc3c(c2)N(CC2CC2)C(=O)COC3)c1,nt,nt,nt,nt,nt,30
O=C(CN1C(=O)C2(SCC(=O)N2c2cccc(F)c2)c2ccccc21)NCCc1ccccc1 (stereo not drawn),nt,nt,nt,nt,nt,-107*
CCOC(=O)N1c2ccccc2Sc2ccccc21,-3,1%,?,9,?,-34
CC(=O)Cc1nsc(Nc2ccc(F)cc2)n1,22,10µM*,27%,65*,2%,-23
COC(=O)c1[nH]c2ccccc2c1NC(=O)CN1CCN(c2cccc(OC)c2)C(C)C1 (stereo not drawn),-1,nt,?,-16,9.3µM*,-103*
SMILES,Cycloheximide cs,Pf growth 96h,HCV inh,Shiga inhibitor,Pf growth 48h,HCMV inh
Fc1cccc2sc(N3CCOCC3)nc12,15*,?,-7%,52*,41%,21
Cc1c(Cl)cccc1NC(=O)NCc1ccc(F)cc1,-3,-9%,-16%,13,34%,11
COc1ccc(-n2c(O)c(C=NCc3ccc4c(c3)OCO4)c(=O)[nH]c2=O)cc1,-2,16%,18%,-2,-2%,12
COC1CC(=O)C2OC(c3ccccc3)OCC2O1 (stereo not drawn),nt,nt,nt,nt,nt,-25
Cc1noc(C)c1C(=O)OCC(=O)Nc1ncc(Cl)c(C)c1Cl,nt,nt,-9%,nt,nt,-31
Cc1ccc(/C=C/C(=O)O)cc1S(=O)(=O)NCCCO,5,36%,11%,11,-2%,26
Brc1ccc(-c2nnc3n2-c2ccccc2CC3)cc1,-1,-13%,-5%,-10,1%,-18
CC(C)(C)c1cnnn1-c1cccc([N+](=O)[O-])c1,2,?,9%,-10,7%,-66*
Cc1ccc2c(c1)N(S(=O)(=O)c1ccc(F)cc1)C(C(C)(C)C)CO2 (stereo not drawn),10,0%,7%,10,13µM*,13
COCc1cc(=O)[nH]c(Nc2nc3ccc(C)cc3o2)n1,43*,?,?,82*,2.9µM*,-102*
CN(C)Cc1nc2ccccc2c(=O)n1Cc1nc(-c2cccc([N+](=O)[O-])c2)cs1,6,?,11µM*,-10,?,44
Cc1ccc(CNC(=O)c2ccc3c(c2)nc2n3CCCC2)cc1,nt,nt,nt,nt,nt,-3
Cc1cc(C)cc(OCC(=O)OCC(=O)Nc2cc(S(=O)(=O)N3CCOCC3)ccc2Cl)c1,nt,nt,-1%,nt,nt,6
Cc1ccccc1-n1c(SCC(=O)c2c(N)n(C)c(=O)n(C)c2=O)nnc1-c1cccnc1,-5,-15%,8%,-10,-9%,-26
COC(=O)c1cccc(NC(=O)c2ccc3c(c2)C(=O)N(CC2CCCO2)C3=O)c1 (stereo not drawn),4,nt,0%,11,21%,-9
CCN1CCN(c2nc3c(c(=O)[nH]c(=O)n3C)n2Cc2cccc(C)c2)CC1,nt,nt,nt,nt,nt,-5
CCC(Sc1ccc2nnc(CCNS(=O)(=O)c3ccc(OC)cc3)n2n1)C(=O)OC (stereo not drawn),-3,7.4µM*,13%,6,6%,3
CN1N=C(C(=O)NC2CCCc3c2cnn3-c2ccc(F)cc2F)CCC1=O (stereo not drawn),1,-23%,?,15,-5%,13
CCOc1ccc2nc(CN3CCN(Cc4ccsc4)C(CCO)C3)ccc2c1 (stereo not drawn),12,34%,?,-2,?,?

# Bioassay records as filed in PubChem BioAssay.
